PubChem BioAssay (EPA / NIEHS)
The source made the active and inactive calls. How the source made its calls: active means hit-call score of the fitted dose curve at least 0.9, where 1 is the maximum; inactive means score below 0.9.

Experiments:
[1] = molecular target: Hypoxia-inducible factor 1-alpha (Homo sapiens) (UniProt Q16665); experiment: ATG_HIF1a_CIS: Attagene CIS-FACTORIAL HepG2 Assay for human Hypoxia Inducible Factor 1 (HIF1A) (AID 2282951); details: HepG2 Attagene cis-factorial HIF1a reporter transcription; actives raise or lower the signal
Procedure, shortened: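 HepG2 cells transiently transfected with multiple cis-regulated reporter transcription units measure endogenous transcription factor activity. After 24 h exposure, reporter mRNA is quantified by RT-PCR with 6-FAM labelling, HpaI digestion and capillary electrophoresis. Bidirectional fitting against DMSO.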

[2] = molecular target: Hepatocyte nuclear factor 6 (Homo sapiens) (UniProt Q9UBC0); experiment: ATG_HNF6_CIS: Attagene CIS-FACTORIAL HepG2 Assay for human Hepatocyte Nuclear Factor 6 (HNF6) (AID 2282952); details: HepG2 Attagene cis-factorial HNF6 reporter transcription; actives raise or lower the signal
Procedure, shortened: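 Reporter mRNA induction or loss in HepG2 after 24 h exposure; transient cis-MRTU transfection; fragments quantified by capillary electrophoresis; bidirectional analysis, DMSO as negative control.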

[3] = molecular target: Heat shock factor protein 1 (Homo sapiens) (UniProt Q00613); experiment: ATG_HSE_CIS: Attagene CIS-FACTORIAL HepG2 Assay for human Heat Shock Transcription Factor 1 (HSE) (AID 2282953); details: HepG2 HSE cis-reporter, Attagene RNA transcription; actives raise or lower the signal
Procedure, shortened: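 Endogenous transcription factor activity in transiently transfected HepG2, read as reporter mRNA by RT-PCR with fluorescent capillary electrophoresis after 24 h. Gain or loss of signal fitted versus DMSO baseline.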

[4] = ATG_MRE_CIS: Attagene CIS-FACTORIAL HepG2 Assay for human Metal Responsive Element (MRE) (AID 2282954); details: HepG2 MRE cis-reporter transcription, Attagene multiplex; actives raise or lower the signal
Procedure, shortened: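 After a 24 h chemical exposure, transiently transfected HepG2 cells yield RNA whose reporter sequences are amplified, FAM-labelled and sized by capillary electrophoresis. Curves are fitted bidirectionally relative to DMSO.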

[5] = molecular target: Paired box protein Pax-6 (Homo sapiens) (UniProt P26367); experiment: ATG_Pax6_CIS: Attagene CIS-FACTORIAL HepG2 Assay for human Paired Box 6 (PAX6) (AID 2282956); details: HepG2 CIS-FACTORIAL PAX6 reporter transcription, RNA readout; actives raise or lower the signal
Procedure, shortened: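 Transient MRTU transfection of HepG2 → compound exposure 24 h → TriZol RNA, oligo(dT) RT → PCR, 6-FAM primer extension, HpaI cut → capillary electrophoresis; activity fitted both directions against DMSO.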

[6] = ATG_PXRE_CIS: Attagene CIS-FACTORIAL HepG2 Assay for human Pregnane X Receptor Element (PXRE) (AID 2282957); details: HepG2 Attagene CIS-FACTORIAL PXRE reporter, mRNA; actives raise or lower the signal
Procedure, shortened: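 Transiently transfected HepG2 cells were dosed and incubated for 24 h. RNA was then isolated, DNase-treated, reverse-transcribed and reporter sequences amplified. Labeled, HpaI-digested fragments were quantified by capillary electrophoresis against DMSO.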

[7] = ATG_PPRE_CIS: Attagene CIS-FACTORIAL HepG2 Assay for human Peroxisome Proliferator-activated Response Element (PPRE) (AID 2282958); details: HepG2 PPRE cis-element reporter, Attagene transcription factor profiling; actives raise or lower the signal
Procedure, shortened: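 HepG2 cells are transiently transfected with multiplexed cis-promoter reporter units to report endogenous PPAR activity. After 24 h dosing, reporter mRNA is read by RT-PCR and capillary electrophoresis. Fitting is bidirectional against DMSO.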

[8] = ATG_RORE_CIS: Attagene CIS-FACTORIAL HepG2 Assay for human RAR-related Orphan Receptor Element (RORE) (AID 2282959); details: HepG2 Attagene cis-factorial RORE reporter, mRNA; actives raise or lower the signal
Procedure, shortened: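 HepG2 cells carrying transiently transfected cis-regulated reporter units; RORE-driven reporter mRNA quantified 24 h post-dosing by RT-PCR, 6-FAM primer extension, HpaI digestion and capillary electrophoresis. Bidirectional fit versus DMSO.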

[9] = ATG_Sox_CIS: Attagene CIS-FACTORIAL HepG2 Assay for human SRY-box transcription factor (SOX) (AID 2282960); details: HepG2 Attagene cis-factorial SOX reporter, mRNA; actives raise or lower the signal
Procedure, shortened: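 HepG2 cells transiently transfected with multiple cis-regulated reporter units, then dosed for 24 h. Reporter mRNA quantified by RT-PCR, fluorescent labelling, HpaI digestion and capillary electrophoresis; bidirectional fit versus DMSO.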

[10] = ATG_PBREM_CIS: Attagene CIS-FACTORIAL HepG2 Assay for human Phenobarbital-responsive Enhancer Module (PBREM) (AID 2282955); details: HepG2 PBREM cis-reporter, Attagene multiplexed transcription; actives raise or lower the signal
Procedure, shortened: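 HepG2 cells transiently transfected with multiple cis-regulated reporter units measure endogenous transcription factor activity; 24 h compound exposure. Reporter mRNA quantified by RT-PCR, fluorescent labelling, HpaI digestion and capillary electrophoresis; bidirectional fit versus DMSO.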

Measured: AC50

Chain of Hepatocyte nuclear factor 6 (Homo sapiens) (Q9UBC0 whole entry, looked up, the tested form may be a part): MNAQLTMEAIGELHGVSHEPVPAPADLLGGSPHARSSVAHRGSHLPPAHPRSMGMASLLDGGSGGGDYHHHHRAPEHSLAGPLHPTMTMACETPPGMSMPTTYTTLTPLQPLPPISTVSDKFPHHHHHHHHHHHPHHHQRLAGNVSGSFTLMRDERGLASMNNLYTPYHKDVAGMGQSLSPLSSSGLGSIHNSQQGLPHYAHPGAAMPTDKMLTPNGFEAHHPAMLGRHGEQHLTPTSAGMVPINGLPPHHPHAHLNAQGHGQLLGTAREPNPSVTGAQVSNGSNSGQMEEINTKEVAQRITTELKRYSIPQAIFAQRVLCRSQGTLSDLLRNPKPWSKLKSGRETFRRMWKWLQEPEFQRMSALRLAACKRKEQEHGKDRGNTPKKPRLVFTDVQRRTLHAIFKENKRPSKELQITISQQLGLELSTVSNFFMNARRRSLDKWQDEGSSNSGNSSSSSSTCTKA
Chain of Paired box protein Pax-6 (Homo sapiens) (P26367 whole entry, looked up): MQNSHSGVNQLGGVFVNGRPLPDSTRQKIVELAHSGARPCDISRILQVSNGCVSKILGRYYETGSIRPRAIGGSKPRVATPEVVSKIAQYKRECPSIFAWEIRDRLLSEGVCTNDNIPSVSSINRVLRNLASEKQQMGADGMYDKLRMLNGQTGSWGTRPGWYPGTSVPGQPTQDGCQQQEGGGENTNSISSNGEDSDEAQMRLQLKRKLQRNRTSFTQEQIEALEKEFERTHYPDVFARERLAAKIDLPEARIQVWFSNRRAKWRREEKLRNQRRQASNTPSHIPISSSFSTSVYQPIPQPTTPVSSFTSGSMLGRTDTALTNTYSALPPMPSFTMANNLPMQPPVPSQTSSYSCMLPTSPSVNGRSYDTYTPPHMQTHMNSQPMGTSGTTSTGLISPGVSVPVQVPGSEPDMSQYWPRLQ
Chain of Hypoxia-inducible factor 1-alpha (Homo sapiens) (Q16665 whole entry, looked up): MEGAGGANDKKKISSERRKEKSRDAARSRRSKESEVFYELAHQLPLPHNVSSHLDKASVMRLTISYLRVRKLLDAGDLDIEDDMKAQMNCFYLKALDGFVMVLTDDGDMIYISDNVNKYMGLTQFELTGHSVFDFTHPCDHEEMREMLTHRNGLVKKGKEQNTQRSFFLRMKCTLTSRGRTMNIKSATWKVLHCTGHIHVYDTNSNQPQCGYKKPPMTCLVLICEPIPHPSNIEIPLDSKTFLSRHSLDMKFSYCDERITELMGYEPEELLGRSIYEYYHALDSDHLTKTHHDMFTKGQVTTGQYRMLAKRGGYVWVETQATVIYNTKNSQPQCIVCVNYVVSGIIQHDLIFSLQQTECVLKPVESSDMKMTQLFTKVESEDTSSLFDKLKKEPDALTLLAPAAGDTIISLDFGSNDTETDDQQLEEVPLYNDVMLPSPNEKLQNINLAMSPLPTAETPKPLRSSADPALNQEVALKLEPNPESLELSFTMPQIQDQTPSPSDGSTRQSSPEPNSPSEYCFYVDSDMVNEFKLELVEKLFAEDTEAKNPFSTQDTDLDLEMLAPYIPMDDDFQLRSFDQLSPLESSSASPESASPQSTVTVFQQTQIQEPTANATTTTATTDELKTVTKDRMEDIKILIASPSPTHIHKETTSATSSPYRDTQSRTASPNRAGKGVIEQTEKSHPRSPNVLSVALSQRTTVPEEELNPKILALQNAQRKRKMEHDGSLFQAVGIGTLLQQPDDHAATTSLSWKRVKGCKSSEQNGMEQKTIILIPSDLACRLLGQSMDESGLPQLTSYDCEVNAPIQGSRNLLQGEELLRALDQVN
Chain of Heat shock factor protein 1 (Homo sapiens) (Q00613 whole entry, looked up): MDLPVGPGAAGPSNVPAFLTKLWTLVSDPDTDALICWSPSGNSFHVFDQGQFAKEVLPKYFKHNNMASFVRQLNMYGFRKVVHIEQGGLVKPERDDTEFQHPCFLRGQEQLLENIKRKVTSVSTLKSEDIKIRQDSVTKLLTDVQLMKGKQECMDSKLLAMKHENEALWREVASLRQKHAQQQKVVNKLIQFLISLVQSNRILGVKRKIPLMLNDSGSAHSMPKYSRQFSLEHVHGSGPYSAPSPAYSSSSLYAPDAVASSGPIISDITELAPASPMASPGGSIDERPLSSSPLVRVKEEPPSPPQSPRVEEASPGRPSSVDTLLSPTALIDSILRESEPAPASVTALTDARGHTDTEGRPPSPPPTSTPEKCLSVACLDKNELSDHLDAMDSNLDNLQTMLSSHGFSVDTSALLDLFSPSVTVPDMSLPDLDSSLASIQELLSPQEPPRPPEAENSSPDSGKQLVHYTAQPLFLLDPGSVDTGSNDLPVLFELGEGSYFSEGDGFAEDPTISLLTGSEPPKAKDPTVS

CC(c1ccccc1)(c1ccc(O)cc1)c1ccc(O)cc1
active: [3] 17.7 µM | [4] 16.3 µM | [5] 17.8 µM | [6] 2.92 µM
inactive: [1] | [2] | [7] | [8] | [9]

Nc1c(Oc2ccccc2)cc(O)c2c1C(=O)c1ccccc1C2=O
active: [6] 4.42 µM
inactive: [1] | [2] | [4] | [10] | [5] | [7] | [8] | [9]

O=[N+]([O-])c1cc([As](=O)(O)O)ccc1O
inactive: [1] | [2] | [3] | [4] | [5] | [6] | [7] | [8] | [9]

Nc1cccnc1
inactive: [1] | [2] | [4] | [10] | [5] | [7] | [8]
active: [6] 40.2 µM

ClCCCCl
inactive: [1] | [2] | [4] | [10] | [5] | [6] | [7] | [8] | [9]

Cc1cc(C)cc(C)c1
inactive: [1] | [2] | [3] | [4] | [5] | [6] | [8] | [9]

Oc1ccc(Cc2ccc(O)cc2)cc1
inactive: [1] | [2] | [4] | [10] | [5] | [8]
active: [6] 61.6 µM | [7] 38.8 µM

OC[P+](CO)(CO)CO
inactive: [1] | [2] | [4] | [10] | [5] | [6]

CN(C)C(=S)S
active: [6] 26.3 µM
inactive: [1] | [2] | [3] | [4] | [5] | [9]

BrCCCCBr
inactive: [1] | [2] | [3] | [4] | [5] | [6] | [9]

CN(C1CCCCC1)C1CCCCC1
inactive: [1] | [2] | [4] | [10] | [5] | [7] | [8] | [9]
active: [6] 31.7 µM

Clc1ccc(C(Cl)(Cl)Cl)cn1
inactive: [1] | [2] | [3] | [4] | [5] | [7] | [8] | [9]
active: [6] 14.1 µM

CC(O)(CS(=O)(=O)c1ccc(F)cc1)C(=O)Nc1ccc(C#N)c(C(F)(F)F)c1 (stereo not drawn)
active: [4] 72.3 µM | [6] 3.99 µM
inactive: [1] | [2] | [10] | [5] | [7] | [8] | [9]

CCOCn1c(-c2ccc(Cl)cc2)c(C#N)c(Br)c1C(F)(F)F
active: [2] 184 µM | [4] 34.7 µM | [5] 2.77 µM | [6] 0.46 µM | [7] 4.17 µM | [8] 3.54 µM | [9] 30.4 µM
inactive: [1] | [10]

CCOP(=S)(OCC)O/N=C(\C#N)c1ccccc1
inactive: [2] | [3] | [4] | [5] | [8] | [9]
active: [1] 67.2 µM | [6] 2.2 µM | [7] 7.85 µM

O=S(=O)(c1ccc(Cl)cc1)c1cc(Cl)c(Cl)cc1Cl
inactive: [1] | [2] | [4] | [10] | [5] | [7] | [8] | [9]
active: [6] 1.59 µM

N#CS
inactive: [1] | [2] | [3] | [4] | [5] | [6] | [7] | [8] | [9]

O=C(O)COc1cc(Cl)c(Cl)cc1Cl
active: [7] 33.5 µM
inactive: [1] | [2] | [3] | [4] | [5] | [6] | [8] | [9]

CCCSP(=S)(OCC)Oc1ccc(SC)cc1 (stereo not drawn)
active: [10] 2.14 µM | [6] 2.92 µM
inactive: [1] | [2] | [4] | [5] | [7] | [8] | [9]

C[N+](C)(C)Cc1ccccc1
inactive: [1] | [2] | [3] | [4] | [5] | [6] | [9]

[F][Sn]([c]1ccccc1)([c]1ccccc1)[c]1ccccc1
active: [1] 0.327 µM | [3] 0.324 µM | [4] 0.339 µM | [5] 0.346 µM | [6] 0.466 µM | [8] 0.0319 µM | [9] 0.328 µM
inactive: [2]

C=C(C)[C@@H]1CC=C(C=O)CC1
active: [4] 85.2 µM | [6] 9.25 µM
inactive: [1] | [2] | [3] | [5] | [7] | [9]

CC1(C)[C@H](/C=C2\CCSC2=O)[C@@H]1C(=O)OCc1coc(Cc2ccccc2)c1
active: [1] 12.9 µM | [4] 19.8 µM | [10] 0.313 µM | [5] 11.1 µM | [6] 0.143 µM | [8] 24.8 µM
inactive: [2] | [7]

OCC(c1ccc(Cl)cc1)c1ccc(Cl)cc1
inactive: [5] | [8] | [9]
active: [1] 55.3 µM | [2] 56.6 µM | [3] 52.8 µM | [4] 58.9 µM | [6] 8.73 µM

CCCCN(CCCC)C(=S)[S-].CCCCN(CCCC)C(=S)[S-].[Ni+2]
active: [6] 7.2 µM
inactive: [1] | [2] | [3] | [4] | [5] | [8] | [9]
